Results published in PMC8384837, “Expanding the binding specificity for RNA recognition by a PUF domain”.

Key:
Assay in all cases: yeast three-hybrid, YBZ-1, SC-Leu-His + 0.5 mM 3-AT, 4 days
Details in all cases: tags: N-Gal4 AD-HA kept; label: inside an RPR1-promoter hybrid RNA with tandem MS2 sites; ssRNA
PUM1 PUF domain R1-KRT = PUM1 PUF domain R1-KRT (Homo sapiens, UniProt Q14671 828-1176, S863K;Q867T)
Summary of the method: (§1)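 A centromeric plasmid in strain YBZ-1 co-expressed Pumilio-1 PUF domain libraries, randomized at the three base-contacting residues of each repeat, with matching RNA elements; the strain carries a LexA–MS2 coat fusion and a HIS3 reporter. After four days on SC-Leu (input) or SC-Leu-His + 0.5 mM 3-AT (selection), the repeat regions were PCR-amplified and Illumina-sequenced. The interaction score is the log change in variant frequency from input to selection, using log2 and a pseudocount of 1 where absent.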

PUM1 PUF domain R5-PRQ = PUM1 PUF domain R5-PRQ (Homo sapiens, UniProt Q14671 828-1176, C1007P)
Summary of the method: as §1

PUM1 PUF domain R8-RGW = PUM1 PUF domain R8-RGW (Homo sapiens, UniProt Q14671 828-1176, N1122R;Y1123G;Q1126W)
Summary of the method: as §1

PUM1 PUF domain R6-HWL = molecular target: T1, PUM1 PUF domain R6-HWL (Homo sapiens, UniProt Q14671 828-1176, N1043H;Y1044W;Q1047L)
T1 sequence: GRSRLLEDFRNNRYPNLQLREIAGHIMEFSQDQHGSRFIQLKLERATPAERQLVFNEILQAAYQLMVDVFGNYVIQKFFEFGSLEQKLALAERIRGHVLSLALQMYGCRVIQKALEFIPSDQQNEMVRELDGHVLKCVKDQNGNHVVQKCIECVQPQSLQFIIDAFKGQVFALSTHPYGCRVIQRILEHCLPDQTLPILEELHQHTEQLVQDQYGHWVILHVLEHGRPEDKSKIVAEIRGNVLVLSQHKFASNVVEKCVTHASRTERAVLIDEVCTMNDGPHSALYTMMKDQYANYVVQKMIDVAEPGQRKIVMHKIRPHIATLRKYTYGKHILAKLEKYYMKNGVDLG
Summary of the method: as §1

PUM1 PUF domain R5-TRF = PUM1 PUF domain R5-TRF (Homo sapiens, UniProt Q14671 828-1176, C1007T;Q1011F)
Summary of the method: as §1

PUM1 PUF domain R3-GRL = PUM1 PUF domain R3-GRL (Homo sapiens, UniProt Q14671 828-1176, C935G;Q939L)
Summary of the method: as §1

PUM1 PUF domain R2-AWD = PUM1 PUF domain R2-AWD (Homo sapiens, UniProt Q14671 828-1176, N899A;Y900W;Q903D)
Summary of the method: as §1

PUM1 PUF domain R2-SWP = PUM1 PUF domain R2-SWP (Homo sapiens, UniProt Q14671 828-1176, N899S;Y900W;Q903P)
Summary of the method: as §1

PUM1 PUF domain R5-EYG = PUM1 PUF domain R5-EYG (Homo sapiens, UniProt Q14671 828-1176, C1007E;R1008Y;Q1011G)
Summary of the method: as §1

PUM1 PUF domain R5-RDG = PUM1 PUF domain R5-RDG (Homo sapiens, UniProt Q14671 828-1176, C1007R;R1008D;Q1011G)
Summary of the method: as §1

PUM1 PUF domain R1-IRR = PUM1 PUF domain R1-IRR (Homo sapiens, UniProt Q14671 828-1176, S863I;Q867R)
Summary of the method: as §1

PUM1 PUF domain R1-RKD = PUM1 PUF domain R1-RKD (Homo sapiens, UniProt Q14671 828-1176, S863R;R864K;Q867D)
Summary of the method: as §1

PUM1 PUF domain R8-KKP = PUM1 PUF domain R8-KKP (Homo sapiens, UniProt Q14671 828-1176, N1122K;Y1123K;Q1126P)
Summary of the method: as §1

PUM1 PUF domain R3-IWM = PUM1 PUF domain R3-IWM (Homo sapiens, UniProt Q14671 828-1176, C935I;R936W;Q939M)
Summary of the method: as §1

PUM1 PUF domain R7-RTM = PUM1 PUF domain R7-RTM (Homo sapiens, UniProt Q14671 828-1176, S1079R;N1080T;E1083M)
Summary of the method: as §1

Q: “GGCUAGAACUAGUGGAUCCCCCGGCGCCCGGCGGCUCGAGCCCGGGUAAGUGUAAAUGGUCUGCAUGCCGCCGGGCGCCAUGCCUGCAGGUCGACUCUAGAAAACAUG” was tested. Which binding signal (PUM1 PUF domain R1-KRT) did it give?
A: Its binding signal is 4.9 log2 enrichment (interaction score).

Q: What does the source list for “GGCUAGAACUAGUGGAUCCCCCGGCGCCCGGCGGCUCGAGCCCGGGUAAGUGUAAAUAGUCUGCAUGCCGCCGGGCGCCAUGCCUGCAGGUCGACUCUAGAAAACAUG”?
A: binding signal (PUM1 PUF domain R5-PRQ): 3.84 log2 enrichment (interaction score); binding signal (PUM1 PUF domain R8-RGW): 2.47 log2 enrichment (interaction score); binding signal (PUM1 PUF domain R6-HWL): 6.48 log2 enrichment (interaction score); binding signal (PUM1 PUF domain R5-TRF): 3.08 log2 enrichment (interaction score); binding signal (PUM1 PUF domain R3-GRL): 2.71 log2 enrichment (interaction score)

Q: What does the source list for “GGCUAGAACUAGUGGAUCCCCCGGCGCCCGGCGGCUCGAGCCCGGGUAAGUGUAAAAAGUCUGCAUGCCGCCGGGCGCCAUGCCUGCAGGUCGACUCUAGAAAACAUG”?
A: binding signal (PUM1 PUF domain R2-AWD): 6.66 log2 enrichment (interaction score); binding signal (PUM1 PUF domain R2-SWP): 5.19 log2 enrichment (interaction score)

Q: For “GGCUAGAACUAGUGGAUCCCCCGGCGCCCGGCGGCUCGAGCCCGGGUAAGUGUGAAUAGUCUGCAUGCCGCCGGGCGCCAUGCCUGCAGGUCGACUCUAGAAAACAUG”, which binding signal (PUM1 PUF domain R5-EYG) is on record?
A: Its binding signal is 4.35 log2 enrichment (interaction score).

Q: And the binding signal (PUM1 PUF domain R5-RDG)?
A: The binding signal was 2.49 log2 enrichment (interaction score).

Q: For “GGCUAGAACUAGUGGAUCCCCCGGCGCCCGGCGGCUCGAGCCCGGGUAAGUGUAAAUUGUCUGCAUGCCGCCGGGCGCCAUGCCUGCAGGUCGACUCUAGAAAACAUG”, which binding signal (PUM1 PUF domain R1-IRR) is on record?
A: Its binding signal is 2.12 log2 enrichment (interaction score).

Q: What about the binding signal (PUM1 PUF domain R1-RKD) of the same sequence?
A: Its binding signal is 2.73 log2 enrichment (interaction score).

Q: Which binding signal (PUM1 PUF domain R1-IRR) does the source give for “GGCUAGAACUAGUGGAUCCCCCGGCGCCCGGCGGCUCGAGCCCGGGUAAGUGUAAAUCGUCUGCAUGCCGCCGGGCGCCAUGCCUGCAGGUCGACUCUAGAAAACAUG” here?
A: The binding signal was 2.25 log2 enrichment (interaction score).

Q: How did the binding signal (PUM1 PUF domain R8-KKP) turn out when “GGCUAGAACUAGUGGAUCCCCCGGCGCCCGGCGGCUCGAGCCCGGGUAAGCGUAAAUAGUCUGCAUGCCGCCGGGCGCCAUGCCUGCAGGUCGACUCUAGAAAACAUG” was run?
A: Its binding signal is 3.24 log2 enrichment (interaction score).

Q: “GGCUAGAACUAGUGGAUCCCCCGGCGCCCGGCGGCUCGAGCCCGGGUAAGUGUAAGUAGUCUGCAUGCCGCCGGGCGCCAUGCCUGCAGGUCGACUCUAGAAAACAUG” was tested. Which binding signal (PUM1 PUF domain R3-IWM) did it give?
A: Its binding signal is 4.14 log2 enrichment (interaction score).

Q: For “GGCUAGAACUAGUGGAUCCCCCGGCGCCCGGCGGCUCGAGCCCGGGUAAGUGUAAAGAGUCUGCAUGCCGCCGGGCGCCAUGCCUGCAGGUCGACUCUAGAAAACAUG”, which binding signal (PUM1 PUF domain R2-SWP) is on record?
A: Its binding signal is 7.17 log2 enrichment (interaction score).

Q: “GGCUAGAACUAGUGGAUCCCCCGGCGCCCGGCGGCUCGAGCCCGGGUAAGUGUUAAUAGUCUGCAUGCCGCCGGGCGCCAUGCCUGCAGGUCGACUCUAGAAAACAUG” was tested. Which binding signal (PUM1 PUF domain R5-TRF) did it give?
A: The binding signal was 3.8 log2 enrichment (interaction score).

Q: With “GGCUAGAACUAGUGGAUCCCCCGGCGCCCGGCGGCUCGAGCCCGGGUAAGUGUAAUUAGUCUGCAUGCCGCCGGGCGCCAUGCCUGCAGGUCGACUCUAGAAAACAUG” as the sequence, how does the binding signal (PUM1 PUF domain R3-GRL) read?
A: Its binding signal is 0.66 log2 enrichment (interaction score).

Q: “GGCUAGAACUAGUGGAUCCCCCGGCGCCCGGCGGCUCGAGCCCGGGUAAGUUUAAAUAGUCUGCAUGCCGCCGGGCGCCAUGCCUGCAGGUCGACUCUAGAAAACAUG” was tested. Which binding signal (PUM1 PUF domain R7-RTM) did it give?
A: The binding signal was 2.58 log2 enrichment (interaction score).

Q: For “GGCUAGAACUAGUGGAUCCCCCGGCGCCCGGCGGCUCGAGCCCGGGUAAGUCUAAAUAGUCUGCAUGCCGCCGGGCGCCAUGCCUGCAGGUCGACUCUAGAAAACAUG”, which binding signal (PUM1 PUF domain R7-RTM) is on record?
A: Its binding signal is 0.72 log2 enrichment (interaction score).
